Screens from PubChem.
mHTT CaM bind: mHTT-calmodulin interaction abrogation; AlphaScreen His-mHTT/GST-CaM binding, luminescence; inhibition, % at 15 µM; 190,000 tested, 3.6% active; P42858; AID 1671202
Pf apPOL inh: Pf-apPOL DNA polymerase inhibition; Recombinant Pf-apPOL, molecular beacon fluorescence, 1.5 h; inhibition, % at 10 µM; 210,000 tested, 0.25% active
Each line names hits and unclear results; the compound was inactive in the other large screens. The list is not random: actives were taken first. Their share in the collection is about 3.6%. No stated cut-off is given here; in the data, active means inhibition above about 50%; inactive means the rest.

COc1ccc2c(c1OC)CN1CCc3cc4c(cc3C1=C2)OCO4	none (no result: Pf apPOL inh)
COc1ccc(NC(=O)c2cccc(N3CCNC(c4ccccc4)C3)n2)c(OC)c1 (stereo not drawn)	mHTT CaM bind 70
CNC(=O)N(C)Cc1ccc(C)s1	none
C=CCn1c(SCC(=O)c2ccc(F)cc2)nnc1-c1cccs1	none
Cc1nc(-c2ccccc2)sc1C(=O)N1CCC(C(C)C(=O)NC2CCCC2)CC1 (stereo not drawn)	mHTT CaM bind 100
O=C1c2ccccc2NC(c2cccs2)N1c1ccccc1 (stereo not drawn)	none
Cn1cc(C(=O)Nc2ccc(N3CCOCC3)cc2)nn1	none
CC(C)CC1C(=O)N(Cc2cn(CCC3OCCCO3)nn2)CCS(=O)(=O)N1Cc1ccc(-c2ccc(Cl)c(Cl)c2)cc1 (stereo not drawn)	mHTT CaM bind 60
COc1cccc(CNC(=O)c2cn3cc(C)ccc3n2)c1	none
O=C(c1ccccc1)N1N=C(C(F)(F)F)CC1(O)c1cccc([N+](=O)[O-])c1 (stereo not drawn)	mHTT CaM bind 53.0
CCN1C(=O)Cc2cc(C(=O)N3CCN(c4ccc(OC)cc4)CC3)ccc21	none
CC(C)CNC(=O)c1nn(C)c2c1COc1ccccc1-2	none
CC(C)(C)C(=O)C=C1Nc2ccccc2SC1(O)CC(=O)C(C)(C)C (stereo not drawn)	mHTT CaM bind 51 (no result: Pf apPOL inh)
CCOc1ccc(-n2nc3ccc(NC(=O)Cc4ccc(Cl)cc4)cc3n2)cc1	none
CCCC(=O)NC(c1cccc([N+](=O)[O-])c1)c1ccc2cccnc2c1O (stereo not drawn)	mHTT CaM bind 99
CC1=NOC(=O)/C1=C/c1ccc(OCc2cccc(F)c2)c(Br)c1	none
Cn1c(=O)c(NCCCN2CCCc3ccccc32)nc2ccncc21	mHTT CaM bind 59.9
COc1ccc(NC(=O)c2coc3ccccc3c2=O)c([N+](=O)[O-])c1	none
CC(=O)N1c2ccccc2CCc2ccc([N+](=O)[O-])cc21	none
CC(C(=O)NCc1ccccn1)N1CCN(c2ccccc2Cl)CC1 (stereo not drawn)	mHTT CaM bind 75.0
Fc1ccc2c(c1)Sc1ccccc1N2	mHTT CaM bind 74
Cc1ccc(/C=C2\N=C(c3ccc(-c4ccccc4)cc3)OC2=O)o1	none
CCN(CC)CC(=O)N1c2ccccc2Sc2ccc(Cl)cc21	none
COc1ccc(-c2noc(C3CCCN3C(=O)c3cccnc3)n2)cc1 (stereo not drawn)	none
Cc1ccnc(Nc2nc(-c3sc(N)nc3C)cs2)c1	mHTT CaM bind 66
COCCCNC(=O)N1CCCC1c1ccc(Cl)cc1 (stereo not drawn)	none
CCc1[nH]nc2c1C(c1ccccc1[N+](=O)[O-])C(C#N)=C(N)O2 (stereo not drawn)	none
Nc1cccc2ccc(-c3cnc4ccccc4c3)nc12	mHTT CaM bind 57.0
C[C@@H]1C(c2cccc(Cl)c2)=NN(c2ccc(Br)cc2)[C@H]1C(=O)N1CCOC1=O	mHTT CaM bind 57
COc1ccc(CCCC(=O)Nc2ccc(I)cc2C)cc1	Pf apPOL inh 93
O=[N+]([O-])c1ccc(N2CCCCC2)nc1	none
O=[N+]([O-])c1cccc(Cl)c1N1CCN(c2ccc([N+](=O)[O-])c3cccnc23)CC1	none
O=C(Nc1nc(-c2ccccc2)c(-c2ccccc2)o1)c1cccs1	mHTT CaM bind 62.0
Cc1ccc(-c2ncc(C(=O)NCc3cccnc3)c(N3CCCCC3C)n2)cc1 (stereo not drawn)	none
CC(C)c1ccc(S(=O)(=O)N=C2C=CC(=O)C=C2)cc1	mHTT CaM bind 86
COCCNC(=O)C1CCCN(c2cnn(C)c(=O)c2)C1 (stereo not drawn)	none
Cc1ccc(N=C2C(=O)Nc3ccc(C)c(Br)c32)cc1	none
O=C(CNc1ccccc1Cl)c1ccccc1	mHTT CaM bind 100
O=[N+]([O-])C(CO)(CO)c1ccccc1	none (no result: mHTT CaM bind)
O=C(COc1ccccc1F)Nc1nnc(C2CCCCC2)o1	mHTT CaM bind 62.6
Brc1ccc(-c2csc(Nc3ccc4c(c3)OCO4)n2)cc1	mHTT CaM bind 61.0
CC1=C(C(=O)Nc2ccccc2)C(c2ccccc2)n2c(s/c(=C\c3ccco3)c2=O)=N1 (stereo not drawn)	none
CC1=NN(C(=O)c2cccc([N+](=O)[O-])c2)C(O)(c2ccc(Br)cc2)C1 (stereo not drawn)	mHTT CaM bind 66.0
O=c1[nH]c2c(Cl)c(Cl)c(Cl)cc2o1	none
Cc1cc(C)cc(C(=O)N2CCCC(C(=O)Nc3ccccc3C)C2)c1 (stereo not drawn)	none
Cc1cccc(CNC(=O)c2nn(C)c3c2CN(C(=O)Cc2ccccc2)CC3)c1	mHTT CaM bind 63
CCOc1ccc(Nc2c3ccccc3nc3ccccc23)cc1	mHTT CaM bind 63
CC1(C)CC(=O)c2cnc(NC3OC(=O)c4ccccc43)nc2C1 (stereo not drawn)	none
CCOc1ccc(C(=O)Nc2ccc3oc(-c4ccncc4)nc3c2)cc1Cl	none
CC(C)Cc1ccc2c(n1)sc1c(N)ncnc12	none
O=C(Cc1csc(NS(=O)(=O)c2ccccc2)n1)Nc1ccc2c(c1)OCCO2	none
CC1CCN(C(=O)c2csc(COc3ccc4c(c3)OCO4)n2)CC1	none
Cc1cc(O)c(C(C)(C)C)cc1S(=O)c1cc(C(C)(C)C)c(O)cc1C	mHTT CaM bind 68 (no result: Pf apPOL inh)
Cc1cc(Cl)ccc1NC(=O)CC1COc2ccccc2NC1=O (stereo not drawn)	none
COC(=O)Nc1ccc(S(=O)(=O)Nc2cc(C(C)C)c(O)c(C(C)C)c2)cc1	mHTT CaM bind 56.1
CC(C)(C)n1nc2c(c1NC(=O)c1ccc(F)cc1)CSC2	mHTT CaM bind 58
COc1ccc(/C=C2\CCCC3=C2OC(N)=C(C#N)C3c2ccc(OC)c(OC)c2)cc1OC (stereo not drawn)	none
CCCCC(=O)Nc1c2c(nn1-c1ccccc1C)CS(=O)(=O)C2	Pf apPOL inh 72.1
O=[N+]([O-])c1ccc(NN=C2CCCCCC2c2ccccc2)c([N+](=O)[O-])c1 (stereo not drawn)	none (no result: mHTT CaM bind)
CCOc1ccc(S(=O)(=O)Nc2ccc(I)cc2)cc1	none
Cc1ccc(CN2CCC(CO)C(NC(=O)C3CC3)C2)o1 (stereo not drawn)	none
COc1cc(Cl)c(C)cc1NC(=O)Cc1c(C(=O)O)[nH]c2ccccc12	none
COc1cc(Cl)cc(/C=C2\C(=O)Nc3ccc(Br)cc32)c1OC	mHTT CaM bind 57.0
CCOC(=O)N1CCC(NC(=O)CCC2CCN(c3cc(NC4CC4)ncn3)CC2)CC1	none
COCCNC(=O)C1CCN(Cc2cc3ccccc3n2Cc2cccc(Cl)c2)CC1	mHTT CaM bind 91
O=C(NCC1(O)CCc2ccccc21)c1c(F)cccc1Cl (stereo not drawn)	none
O=C1NC(=Nc2ccc(F)cc2)S/C1=C/c1ccc(O)c(O)c1	mHTT CaM bind 57
COc1ccc(CNC(=O)CCC2CCN(c3cc(NC4CC4)ncn3)CC2)cc1	none
O=C(Cn1c(C(F)(F)F)nc2ccccc21)NCc1ccco1	none
O=C1CSC(=O)N1CCOc1ccc(F)cc1	none
COc1ccc(S(=O)(=O)N2CCC(C(=O)Nc3ccc4sccc4c3)CC2)cc1	none
Cc1c(C(=O)Nc2ccc(Cl)cc2)c(Cl)nc(Cl)c1[N+](=O)[O-]	none
O=C(NC(Nc1ccc(Br)cc1)C(Cl)(Cl)Cl)c1cccc([N+](=O)[O-])c1 (stereo not drawn)	mHTT CaM bind 96.0
Cc1sc(C(=O)N2CCCC2)c2ncnc(NCc3ccc(F)c(Cl)c3)c12	mHTT CaM bind 100
